Screening results deposited in PubChem BioAssay by ICCB-Longwood Screening Facility, Harvard Medical School.
The entries come from a sample that favours hits as a whole.
VACV E9 pol inh: vaccinia E9 polymerase processive synthesis inhibition; in vitro processive DNA synthesis, absorbance read-out; hits give low values; normalized absorbance, % (concentration not given with the values); 46,000 tested, 0.94% active; AID 493162; in the data active = normalized absorbance mostly below about 85%, no sharp cut-off; inactive = mostly above about 86%
Numbers stand for hits; 0 = inactive; ! = repeats disagree.

SMILES | VACV E9 pol inh
Cc1c(Cc2ccccc2)sc(/N=C/c2ccc(Cl)cc2)c1C(N)=O | 0
c1ccc2[nH]c(CCn3c4ccccc4c4ccccc43)nc2c1 | 0
Cc1ccc(CCNC(=O)c2cc3c(=O)oc4ccc(C)cc4c3s2)cc1 | 0
COc1ccc2c(c1)c(OC)[n+](C)c1c3cc4c(cc3ccc21)OCO4 | 76.9
COc1ccc2c(c1)C=C(C(=O)Nc1ccccc1)CO2 | 0
O=S(=O)(Nc1ccc(Cl)cc1)c1ccccc1 | 0
CN1CN=C(SCc2ccc(Cl)c(Cl)c2)NC1 | 0
CCOP(=S)(OCC)C(O)c1ccccc1 (centres undefined) | 0
O=C(O)COc1ccc2c(c1)oc(=O)c1ccccc12 | 89.9
O=C(Nc1ccc(Cl)cc1)C1(S(=O)(=O)c2ccc(Cl)cc2)CC1 | 0
Cc1cc2ccccc2c(N=Cc2cc(Br)cc(Br)c2O)c1C#N | 0
Cc1ccc(/C=C2\N=C(c3ccccc3)OC2=O)o1 | 0
CNC(=O)CN1C(=O)/C(=C/c2ccccc2C)Sc2ccccc21 | 0
CC(=O)NCCSc1c(-c2ccc(C)cc2)[nH]c2ccccc12 | 0
Nc1c(C(=O)Nc2ccc(Cl)cc2)oc2ccccc12 | 0
CC1(c2ccccc2)CC(C)(C)N(C(=O)c2ccco2)c2ccccc21 (centres undefined) | 0
Cc1cc(C)nc(SCC(=O)CSc2nc(C)cc(C)n2)n1 | 0
CC(C)C(=O)Nc1ccc(Cl)cc1 | 0
CC(CBr)(NS(=O)(=O)c1ccccc1)c1ccccc1 (centres undefined) | 64.9
O=C(O)CN1C(=O)S/C(=C\c2ccc(Br)cc2)C1=O | 0
CCCCn1c(CO)nc2ccccc21 | 0
COC(=O)c1ccc(NC(=O)Nc2ccccc2)cc1 | 0
N#CC1=C(N)NC(SCC(N)=O)=C(C#N)C1c1ccccc1Cl (centres undefined) | 0
COc1nc(NC(=O)NS(=O)(=O)Nc2cccc3cccnc23)nc(OC)n1 | 0
CN1CCN(c2ccc(Nc3ccnc4cc(Cl)ccc34)cc2Cl)CC1 | 0
SMILES | VACV E9 pol inh
Nc1nccc(-c2ccc(Sc3ccccc3)cc2)n1 | 0
Clc1ccc2oc(-c3ccccc3)cc(=NCc3cccnc3)c2c1 | 66.0
COc1ccc(Nc2cc(C(=O)NCCc3ccccc3)c3ccccc3n2)cc1 | 0
COc1ccc2cc3cc(C(=O)NC4CCCC(C)C4C)oc3nc2c1 (centres undefined) | 0
CN(C(=O)c1ccc2c(=O)n3c(nc2c1)CCCCC3)C1CCCCC1 | 66.8
Cc1ccc2cc3cc(C(=O)NCCN4CCN(c5cccc(Cl)c5)CC4)sc3nc2c1 | 0
O=C(CC1NCCCNC1=O)Nc1cc(Cl)ccc1Cl (centres undefined) | 0
COc1ccc(/C=C/C(=O)NC(=O)c2ccccc2OCC(=O)c2ccc(Br)cc2)cc1 | 0
CN(C)CC(O)Cn1c2ccc(Br)cc2c2cc(Br)ccc21 (centres undefined) | 26.6
CC1(C)NCS[C@H]1C(=O)O | 0
CCOC(=O)CCC(=O)O[C@H]1[C@H](O[C@@H]2[C@@H](C)[C@H](O[C@H]3C[C@@](C)(OC)[C@@H](O)[C@H](C)O3)[C@@H](C)C(=O)O[C@H](CC)[C@@](C)(O)[C@H](O)[C@@H](C)C(=O)[C@H](C)C[C@@]2(C)O)O[C@H](C)C[C@@H]1N(C)C | 0
CCN1CCN(c2ccc(NC(=O)c3cccc(Br)c3)cc2)CC1 | 0
CCSC1=NCCN1S(C)(=O)=O | 0
CN(C)c1ccc(C=NCC2CCCN3CCCCC23)cc1 (centres undefined) | 0
OC(CNCc1ccccc1)Cn1c2ccc(Cl)cc2c2cc(Cl)ccc21 (centres undefined) | 0
CC(=C/C(=O)O)/C=C/c1ccccc1 | 0
O=C(NC(=S)Nc1ccc(Nc2ccccc2)cc1)c1ccco1 | 0
CCOC(=O)C1=CN(Cc2ccc(F)cc2)C=C(C(=O)OCC)C1c1ccc(C(F)(F)F)cc1 | 0
Cc1ccc(NCC2COc3ccccc3O2)cc1 (centres undefined) | 0
COC(=O)CCSc1ccc(C(=O)OC)cc1N | 0
O=C(COC(=O)c1cn(-c2ccccc2)nc1-c1ccccc1)c1ccc(Br)cc1 | 0
Cc1ccc(Nc2cc(C(=O)NCCC(C)C)c3ccccc3n2)cc1C | 71.1
O=C(O)c1cc(-c2ccco2)nc2ccc(Br)cc12 | 0
NC(=NCc1ccccc1)NC(=O)c1nc(Cl)c(N)nc1N | 59.1!
COC(=O)C(C(=O)OC)C(Nc1ccccc1)c1ccccc1 (centres undefined) | 20.0
SMILES | VACV E9 pol inh
C=C(C)CSc1nnc(SCc2cccc3ccccc23)s1 | 0
Cn1cc(-c2ccccc2C(=O)O)c(=O)c2ccccc21 | 0
CSc1ccc(/C=C2\CC/C(=C\c3ccc(SC)cc3)C2=O)cc1 | 0
Cc1onc(-c2c(Cl)cccc2Cl)c1C(=O)N=CN(C)C | 0
N#Cc1ccc(N2C(=O)CSC(c3ccccc3)C2=O)cc1 (centres undefined) | 0
CCN1CCN(CCCNC(=O)c2cc3cc4ccc(Cl)cc4nc3o2)CC1 | 0
Cc1ccc2oc(-c3ccccc3)c(CN3CCOCC3)c(=O)c2c1 | 0
C(=NCc1ccco1)c1cn(-c2ccccc2)nc1-c1ccccc1 | 0
CN(C)CCCNc1c2c(nc3ccccc13)CCC2 | 26.7
CCN1/C(=C/c2ccc3ccccc3[n+]2CC)Sc2cc(NC(C)=O)ccc21 | 39.2
CC[C@H]1OC(=O)[C@H](C)[C@@H](O[C@H]2C[C@@](C)(OC)[C@@H](O)[C@H](C)O2)[C@H](C)[C@@H](O[C@@H]2O[C@H](C)C[C@H](N(C)C)[C@H]2O)[C@](C)(O)C[C@@H](C)C(=O)[C@H](C)[C@@H](O)[C@]1(C)O | 23!
O=C(CSC1=NCCN1)NC(c1ccccc1)c1ccccc1 | 0
COc1cc(OC)nc(C(=O)c2ccc(Cl)cc2)n1 | 0
COc1ccc2c(c1)c(CC(=O)NC1CCCC1)c(C)n2C(=O)c1ccc(Cl)cc1 | 0
CC(C)(C)c1ccc(NC(=O)/C=C/c2ccc(-c3cccs3)s2)cc1 | 0
CSc1nc2ccc3nc(NC(=O)c4ccccc4Cl)sc3c2s1 | 0
CCOC(=O)c1c(-c2c(Cl)cccc2Cl)noc1C | 0
COC(=O)CNC(=O)c1cc2c(=O)[nH]c3ccccc3c2s1 | 0
O=S(=O)(c1ccc(F)cc1)N1CCN=C1SCc1ccc(F)cc1 | 0
COC(=O)c1ccc(NC(=O)CCc2ccccc2)cc1 | 0
CCOc1ccccc1C(=O)N(c1ccccc1)C1C=CS(=O)(=O)C1 (centres undefined) | 0
CCSC1=C(C#N)C(=O)NC(/C=C/c2ccccc2)S1 (centres undefined) | 0
COc1cccc(N(Cc2ccc(C)cc2)C2=NC3CS(=O)(=O)CC3S2)c1 (centres undefined) | 68.1
COc1ccc2cc(Br)ccc2c1CC(=O)O | 0
Cc1ccc2oc(=O)c3cc(C(=O)NCCN4CCCCC4C)sc3c2c1 (centres undefined) | 62.3
SMILES | VACV E9 pol inh
CCc1ccc(Nc2c3c(nc4ccccc24)CCCC3)cc1 | 0
CCN1CCN(c2ccc(Nc3ccnc4cc5ccccc5cc34)cc2)CC1 | 14
O=C(CN1C(=O)c2ccccc2C1=O)N(Cc1ccccc1)Cc1ccccc1 | 0
CCN(CC)c1ccc(NS(=O)(=O)c2ccc(F)cc2)cc1 | 0
CCCN=c1cc(-c2ccccc2)oc2ccc(C)cc12 | 42.5
O/N=C/c1c(-c2ccccc2)nc2sccn12 | 0
CCOc1ccc(NC(=O)CN(Cc2ccccc2)S(=O)(=O)c2ccc(C)cc2)cc1 | 0
O=C(O)CNC(=S)N(Cc1cccs1)C1CCCCC1 | 0
COC(=O)c1ccc(Nc2ccccc2)cc1 | 0
NC(=O)NC(=O)CC1Nc2ccccc2NC1=O (centres undefined) | 0
Cc1ccc(-c2csc(/N=C/c3cc(Br)ccc3O)n2)cc1 | 0
Oc1c(Cl)cc(Cl)cc1/C=N/c1nc2c(s1)CCCC2 | 0
Cc1cc(NC(=O)COC(=O)Cc2ccsc2)ccc1Br | 0
CC(=O)SCC(=O)N=c1sc2ccccc2n1C | 0
CC1=CC(C)(C)CC(=S)N1c1cccc(F)c1 | 0
